The results in this text go back to ChEMBL document CHEMBL1961873, “Compounds: GSK PKIS; Assays: Nanosyn kinase panel” (2012).

Test [1] addresses 5'-AMP-activated protein kinase catalytic subunit alpha-2 (Homo sapiens) (UniProt P54646). Conditions: at 1 µM.
For test [2], the target named is T1, NUAK family SNF1-like kinase 1 (Homo sapiens) (UniProt O60285).
T1 sequence (whole entry): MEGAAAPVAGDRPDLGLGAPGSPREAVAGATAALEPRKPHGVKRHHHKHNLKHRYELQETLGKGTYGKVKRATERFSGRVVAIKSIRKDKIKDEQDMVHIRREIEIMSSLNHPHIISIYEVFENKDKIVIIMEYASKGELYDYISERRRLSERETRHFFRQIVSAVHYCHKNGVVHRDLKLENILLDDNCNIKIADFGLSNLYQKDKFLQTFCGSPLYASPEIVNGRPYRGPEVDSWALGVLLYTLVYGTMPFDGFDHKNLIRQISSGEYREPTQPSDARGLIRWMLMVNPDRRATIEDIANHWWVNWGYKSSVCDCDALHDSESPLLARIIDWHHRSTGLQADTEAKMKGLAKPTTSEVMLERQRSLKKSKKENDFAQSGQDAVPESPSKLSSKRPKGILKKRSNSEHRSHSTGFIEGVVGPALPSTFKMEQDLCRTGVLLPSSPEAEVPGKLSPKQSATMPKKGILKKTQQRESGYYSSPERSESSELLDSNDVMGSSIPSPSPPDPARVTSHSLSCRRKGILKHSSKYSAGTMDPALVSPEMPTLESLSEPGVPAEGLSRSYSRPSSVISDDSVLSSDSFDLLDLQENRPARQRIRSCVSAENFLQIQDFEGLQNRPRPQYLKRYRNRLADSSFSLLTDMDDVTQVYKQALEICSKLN
The note with it: at 0.1 µM.

Test [3] deals with T1, NUAK family SNF1-like kinase 1 (Homo sapiens). Conditions: at 1 µM.
Test [4] addresses T2, Serine/threonine-protein kinase BRSK1 (Homo sapiens) (UniProt Q8TDC3).
T2 sequence (whole entry): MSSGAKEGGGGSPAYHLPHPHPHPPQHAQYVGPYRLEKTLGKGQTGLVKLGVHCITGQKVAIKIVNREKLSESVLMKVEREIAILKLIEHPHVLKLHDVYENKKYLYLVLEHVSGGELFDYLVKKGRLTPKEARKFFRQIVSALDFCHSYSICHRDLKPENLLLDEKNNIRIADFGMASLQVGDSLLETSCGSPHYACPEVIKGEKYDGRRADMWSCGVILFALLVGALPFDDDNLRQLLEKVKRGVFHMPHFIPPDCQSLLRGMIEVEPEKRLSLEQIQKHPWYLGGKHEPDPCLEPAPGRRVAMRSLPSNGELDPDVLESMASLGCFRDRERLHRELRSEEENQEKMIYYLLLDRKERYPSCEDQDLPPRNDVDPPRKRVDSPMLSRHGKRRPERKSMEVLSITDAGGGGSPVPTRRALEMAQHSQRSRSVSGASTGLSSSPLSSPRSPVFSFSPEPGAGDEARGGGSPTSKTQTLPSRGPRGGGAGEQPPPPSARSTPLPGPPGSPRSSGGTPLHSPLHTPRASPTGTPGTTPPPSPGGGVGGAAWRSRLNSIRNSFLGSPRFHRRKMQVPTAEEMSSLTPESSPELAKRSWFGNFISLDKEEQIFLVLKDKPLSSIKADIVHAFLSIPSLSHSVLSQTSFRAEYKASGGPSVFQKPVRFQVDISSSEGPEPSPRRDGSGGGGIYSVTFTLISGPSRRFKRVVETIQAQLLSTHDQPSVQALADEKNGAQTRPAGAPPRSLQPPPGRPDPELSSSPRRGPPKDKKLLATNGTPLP
Conditions: at 0.1 µM.

For test [5], the target named is T2, Serine/threonine-protein kinase BRSK1 (Homo sapiens). The note with it: at 1 µM.
Test [6] addresses T3, Serine/threonine-protein kinase BRSK2 (Homo sapiens) (UniProt Q8IWQ3).
T3 sequence (whole entry): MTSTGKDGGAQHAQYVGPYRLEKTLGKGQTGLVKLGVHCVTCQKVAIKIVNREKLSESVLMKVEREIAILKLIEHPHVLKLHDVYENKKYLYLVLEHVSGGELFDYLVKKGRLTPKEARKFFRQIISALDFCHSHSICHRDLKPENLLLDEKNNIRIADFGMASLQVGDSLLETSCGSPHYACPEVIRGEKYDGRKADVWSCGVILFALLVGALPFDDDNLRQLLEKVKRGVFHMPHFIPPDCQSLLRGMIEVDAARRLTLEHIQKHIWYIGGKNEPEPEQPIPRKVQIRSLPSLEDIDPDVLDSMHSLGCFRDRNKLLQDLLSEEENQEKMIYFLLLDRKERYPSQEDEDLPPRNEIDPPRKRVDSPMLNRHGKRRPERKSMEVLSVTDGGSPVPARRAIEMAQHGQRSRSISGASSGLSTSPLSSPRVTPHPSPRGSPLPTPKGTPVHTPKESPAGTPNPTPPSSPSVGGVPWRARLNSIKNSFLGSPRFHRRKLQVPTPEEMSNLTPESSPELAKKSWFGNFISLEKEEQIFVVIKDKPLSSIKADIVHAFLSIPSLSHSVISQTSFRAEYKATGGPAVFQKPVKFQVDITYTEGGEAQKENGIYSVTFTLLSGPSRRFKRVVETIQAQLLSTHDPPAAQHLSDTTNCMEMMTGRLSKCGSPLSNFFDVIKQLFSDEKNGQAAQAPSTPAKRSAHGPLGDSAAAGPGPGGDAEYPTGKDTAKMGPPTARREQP
Conditions: at 0.1 µM.

For test [7], the target named is T3, Serine/threonine-protein kinase BRSK2 (Homo sapiens). The note with it: at 1 µM.
Test [8] addresses Calcium/calmodulin-dependent protein kinase type 1D (Homo sapiens) (UniProt Q8IU85). Conditions: at 0.1 µM.
For test [9] the target is unchanged. Conditions: at 1 µM.
In test [10] the target is Calcium/calmodulin-dependent protein kinase type II subunit alpha (Homo sapiens) (UniProt Q9UQM7). The note with it: at 0.1 µM.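 Note: reported values are averages (mean inhibition of CAMK2A).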
Calcium/calmodulin-dependent protein kinase type II subunit alpha (Homo sapiens), sequence (Q9UQM7 whole entry): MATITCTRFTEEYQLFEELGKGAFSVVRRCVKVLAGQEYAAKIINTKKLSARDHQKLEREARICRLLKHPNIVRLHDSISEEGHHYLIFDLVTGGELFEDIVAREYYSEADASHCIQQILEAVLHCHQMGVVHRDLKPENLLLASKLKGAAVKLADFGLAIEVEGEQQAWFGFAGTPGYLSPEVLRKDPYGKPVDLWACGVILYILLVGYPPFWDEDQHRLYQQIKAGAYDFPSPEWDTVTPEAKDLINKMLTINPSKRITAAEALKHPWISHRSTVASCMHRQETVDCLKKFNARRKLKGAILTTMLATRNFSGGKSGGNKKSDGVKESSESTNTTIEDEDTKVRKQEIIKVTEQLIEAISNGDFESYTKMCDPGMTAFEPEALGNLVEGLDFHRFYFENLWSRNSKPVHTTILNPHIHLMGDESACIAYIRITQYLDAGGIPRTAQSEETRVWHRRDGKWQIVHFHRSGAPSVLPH

Calcium/calmodulin-dependent protein kinase type 1D (Homo sapiens), sequence (Q8IU85 whole entry, looked up): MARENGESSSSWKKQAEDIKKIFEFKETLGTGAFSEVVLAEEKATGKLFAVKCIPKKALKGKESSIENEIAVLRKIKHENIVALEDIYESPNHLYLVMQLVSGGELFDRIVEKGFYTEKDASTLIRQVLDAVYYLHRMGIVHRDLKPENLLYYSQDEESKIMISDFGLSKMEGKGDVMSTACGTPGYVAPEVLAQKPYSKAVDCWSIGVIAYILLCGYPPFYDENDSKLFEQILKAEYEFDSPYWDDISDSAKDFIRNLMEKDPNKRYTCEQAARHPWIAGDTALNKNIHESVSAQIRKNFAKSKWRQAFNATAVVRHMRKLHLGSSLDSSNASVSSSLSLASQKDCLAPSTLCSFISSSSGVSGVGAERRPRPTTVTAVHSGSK
5'-AMP-activated protein kinase catalytic subunit alpha-2 (Homo sapiens), sequence (P54646 whole entry, looked up): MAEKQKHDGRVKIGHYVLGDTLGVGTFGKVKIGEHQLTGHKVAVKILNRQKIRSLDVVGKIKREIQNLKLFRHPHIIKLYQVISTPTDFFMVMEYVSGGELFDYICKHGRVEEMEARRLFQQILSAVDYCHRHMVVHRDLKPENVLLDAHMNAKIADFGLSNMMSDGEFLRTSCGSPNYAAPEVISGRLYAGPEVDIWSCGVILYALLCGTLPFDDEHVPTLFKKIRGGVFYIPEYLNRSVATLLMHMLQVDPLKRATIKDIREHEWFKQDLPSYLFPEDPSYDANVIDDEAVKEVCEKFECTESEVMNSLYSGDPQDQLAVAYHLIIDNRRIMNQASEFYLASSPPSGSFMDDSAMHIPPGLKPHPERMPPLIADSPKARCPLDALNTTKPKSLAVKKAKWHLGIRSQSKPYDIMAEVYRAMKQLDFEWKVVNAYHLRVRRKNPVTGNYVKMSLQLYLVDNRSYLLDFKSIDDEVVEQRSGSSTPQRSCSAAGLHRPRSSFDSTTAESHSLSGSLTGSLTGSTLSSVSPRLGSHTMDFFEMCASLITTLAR

In the case of `CN(C)c1cc2c(Nc3ccc4c(cnn4Cc4ccccc4)c3)ncnc2cn1`, the inhibition in [1] was determined as 2.49%; in test [2], 1.17%; in [3] it was 3.46%; in test [4], 2.42%; in test [5], 7.54%; in test [6], 2.27%. Also, the inhibition in [7] is 9.3%; in [8] it was -0.24%; in test [9], 0.88%; in test [10] it was 2.88%.

For the compound `NS(=O)(=O)c1ccc(NC=C2C(=O)Nc3ccc4ncsc4c32)cc1`, the inhibition in [1] was 53.4%; in [2], 69.9%; in test [3], 69.8%; in [4] it was 34.1%; in [5], 60.3%; in test [6] it was 45.2%. The inhibition in test [7] came out at 63.6%; in [8] it was 2.99%; in test [9], 8.72%; in test [10], 4.91%.

As to `COc1cc(/C=N/Nc2ncnc3c2cnn3C(C)C)ccc1O`, the inhibition in test [1] came out at 4.32%; in test [2] it was 7.43%; in [3], 22.3%; in [4], 1.45%; in test [5] it was 7.43%; in test [6], 1.52%. In addition, the inhibition in [7] is 12.1%; in test [8] it was 1.23%; in test [9], 0.59%; in [10], -0.2%.

For `Nc1nccc(-c2c(-c3ccc(F)cc3)nn3cc(C(F)(F)F)ccc23)n1`, the inhibition in test [1] is 0.34%; in [2], 0.16%; in test [3] it was -3%; in [4], -0.37%; in test [5], 0.47%; in test [6], 0.15%. The inhibition is -0.77% in test [7], -1.67% in [8], -2.05% in test [9] and 0.49% in test [10].

For `Nc1nccc(C#Cc2cncnc2Nc2ccc(OCc3cccc(F)c3)c(Cl)c2)n1`, the inhibition was determined as 6.02% in [1]; 2.82% in test [2]; 9.68% in test [3]; 3.95% in [4]; 8.92% in test [5]; 4.89% in test [6]. Besides, the inhibition is 10.8% in [7], -0.54% in test [8], 2.27% in [9] and 3.24% in [10].

Regarding `c1ccc(Nc2ncc(-c3ccccc3)o2)cc1`, the inhibition in test [1] was 0.19%; in test [2], -0.12%; in test [3], 11%; in test [4] it was 0.5%; in test [5], 2.07%; in test [6] it was 0.2%. The inhibition in test [7] turned out to be 3.56%; in test [8] it was 1.22%; in [9], 2.94%; in test [10], 2.13%.

For the compound `NS(=O)(=O)c1ccc(Nc2cc(-c3cccc(O)c3)n[nH]2)cc1`, the inhibition in [1] stood at 9.57%; in test [2], 5.05%; in [3], 13.9%; in test [4] it was 3.55%; in test [5], 4.52%; in [6], 3.59%. The inhibition in test [7] worked out at 7.4%; in test [8] it was 1.05%; in test [9], 0.76%; in test [10], 4.18%.

`O=S(=O)(CCOCc1ccc(-c2ccc3ncnc(Nc4ccc(OCc5cccc(F)c5)c(Cl)c4)c3c2)o1)c1ccccc1`: the inhibition in [1] is 1.68%; in test [2] it was -2.09%; in test [3], -0.72%; in test [4], -0.74%; in test [5], 1.37%; in [6], 1.25%. The inhibition is 2.98% in [7], 0% in [8], 0.46% in test [9] and -0.52% in [10].

As for `c1ccc(Cc2nc3ccc(Nc4ncnc5ccccc45)cc3[nH]2)cc1`, the inhibition in test [1] is 2.91%; in test [2], 4.96%; in test [3], 5.29%; in [4], -0.34%; in [5] it was 3.16%; in test [6] it was 1.93%. The inhibition was 5% in test [7], -0.7% in test [8], 0.04% in [9] and 2.75% in test [10].

Turning to `COc1ccc2ncnc(Nc3ccc(OCc4ccccc4)cc3)c2c1`, the inhibition was 2.09% in [1]; 0.25% in test [2]; -1.38% in test [3]; -0.52% in [4]; 0.79% in test [5]; 2.22% in test [6]. In addition, the inhibition worked out at 1.79% in [7], 0.63% in test [8], 1.33% in [9] and 0.65% in [10].

On to `CCn1c(-c2nonc2N)nc2c(C#CC(C)(C)O)nc(OCCNC)cc21`, for which the inhibition turned out to be 3.94% in test [1]; 1.05% in [2]; 3.39% in test [3]; 1.73% in test [4]; 0.16% in test [5]; 1.24% in [6]. Moreover, the inhibition was found to be 4.81% in test [7], 1.21% in test [8], 2.06% in [9] and 3.99% in test [10].

With `CN(C)C(=O)O[C@H]1CN[C@H](C#Cc2cc3ncnc(Nc4ccc(OCc5cccc(F)c5)c(Cl)c4)c3s2)C1`, the inhibition in test [1] is 3.32%; in [2], 1.87%; in [3], 1.59%; in test [4] it was 2.39%; in [5], 3.13%; in test [6], 2.38%. Further, the inhibition in test [7] was 2.85%; in test [8] it was 0.05%; in test [9], 0.1%; in [10] it was 2.54%.

`Cc1cc(Cl)cc2c1NC(=O)C2=NNc1ccc(S(N)(=O)=O)cc1`: the inhibition in test [1] is 1.04%; in [2], 0.35%; in test [3] it was 8.3%; in test [4], -1.42%; in test [5], 3.61%; in [6] it was 1.16%. Further, the inhibition in test [7] was 3.77%; in [8], 0.2%; in [9], -0.6%; in test [10], 4.14%.

For `Cc1nc(-c2ccccc2)n2nc(NCCCN3CCOCC3)ncc12`, the inhibition in [1] is 4.91%; in [2], 0.66%; in test [3] it was 20.3%; in test [4] it was 1.1%; in test [5], -0.76%; in [6], 1.22%. Moreover, the inhibition in [7] was 2.49%; in test [8] it was 1.67%; in [9], 2.49%; in test [10], 2.42%.

As to `COc1cccc(-n2ncc3c(N/N=C/c4ccc(C)cc4)ncnc32)c1`, the inhibition came to 6% in [1]; 6.88% in test [2]; 16.2% in test [3]; 6.04% in [4]; 9.05% in test [5]; 5.73% in test [6]. Also, the inhibition in test [7] was found to be 12.7%; in [8], 0.52%; in test [9] it was 3.47%; in [10], 3.6%.

As to `NS(=O)(=O)c1cccc(-c2cc3ccncc3cc2OCc2ccccc2)c1`, the inhibition in test [1] amounted to 7.06%; in [2], 8.52%; in test [3] it was 11.3%; in [4], 3.31%; in test [5], 3.45%; in test [6] it was 2.26%. Besides, the inhibition in test [7] turned out to be 3.2%; in test [8], 0.47%; in test [9], 0.96%; in test [10], 4.23%.

With `Cc1ccc(C(=O)NC2CC2)cc1-c1ccc2[nH]ncc2c1`, the inhibition is -3.42% in test [1]; 6.51% in [2]; 6.93% in test [3]; 1.35% in test [4]; 3.03% in [5]; 1.54% in test [6]. Besides, the inhibition is 5.84% in test [7], -0.69% in test [8], 0.06% in [9] and -4.3% in test [10].

As usually defined, the inhibition is the drop in the measured response relative to a control, in per cent.
